# Measurements published in PMC5540273 (PLoS ONE, 2017).
# How the values were obtained:
# Conditions in all cases: concentration: 1 μM, replicates: in singlicate; n = 1
# ERK1 = tested on: T1, ERK1
# T1 construct: gene MAPK3
# ERK2 = tested on: T2, ERK2
# T2 construct: gene MAPK1
# ERK3 = tested on: T3, ERK3
# T3 construct: gene MAPK6
# ERK4 = tested on: T4, ERK4
# T4 construct: gene MAPK4
# ERK5 = tested on: T5, ERK5
# T5 construct: gene MAPK7
# ERK8 = tested on: T6, ERK8
# T6 construct: gene MAPK15
# ERN1 = tested on: ERN1
# FAK = tested on: T7, FAK
# T7 construct: gene PTK2
# FER = tested on: FER
# FES = tested on: FES
# FGFR1 = tested on: FGFR1
# FGFR2 = tested on: FGFR2
# FGFR3 = tested on: FGFR3
# FGFR4 = tested on: FGFR4
# FGR = tested on: FGR
# FLT1 = tested on: FLT1
# FLT3-autoinhibited = tested on: FLT3-autoinhibited
# FLT3 = tested on: FLT3
# FLT4 = tested on: FLT4
# FRK = tested on: FRK
# 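Note: KINOMEscan kinase panel screen.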
Structure (SMILES),%Inh (ERK1) [%],%Inh (ERK2) [%],%Inh (ERK3) [%],%Inh (ERK4) [%],%Inh (ERK5) [%],%Inh (ERK8) [%],%Inh (ERN1) [%],%Inh (FAK) [%],%Inh (FER) [%],%Inh (FES) [%],%Inh (FGFR1) [%],%Inh (FGFR2) [%],%Inh (FGFR3) [%],%Inh (FGFR4) [%],%Inh (FGR) [%],%Inh (FLT1) [%],%Inh (FLT3-autoinhibited) [%],%Inh (FLT3) [%],%Inh (FLT4) [%],%Inh (FRK) [%]
Cc1occc1-c1ncc(OC[C@@H](N)Cc2c[nH]c3ccccc23)cc1-c1ccc2[nH]nc(C)c2c1.O=C(O)C(F)(F)F [GSK682037],94.1,82,5,15,0,0,6,40,76,47,6,0,1,0,77,11,0,0,3,57
COc1cc2c(cc1OCCN1CCNCC1)ncc1c3ccc(C#N)cc3[nH]c21,0,0,0,23,15,12,44,10,0,2,0,16,21,0,2,6,95.8,98.5,0,0
Cl.NC(=O)c1cccc(Nc2nccc(Nc3ccc(Oc4c(Cl)cccc4Cl)c(Cl)c3)n2)c1 [GW659009],0,0,0,0,0,10,12,0,0,0,0,0,0,0,31,0,12,33,0,7
O=C(Nc1n[nH]c2nc(-c3ccc(O)cc3)ccc12)C1CC1 [SB-710363],0,0,0,0,63,90.2,0,0,0,0,0,0,0,0,11,16,18,82,0,0
O=C(O)C(F)(F)F.O=C(O)C(F)(F)F.O=c1[nH]ccc2nc(N[C@@H]3CCCNC3)nc(Nc3ccc(S(=O)(=O)N4CCOCC4)cc3)c12 [GSK2177277],59,72,100,100,58,99.2,60,86,95.4,68,81,60,62,0,91.2,68,99.6,99.3,98.7,39
CCn1c(-c2nonc2N)nc2c(C#CC(C)(C)O)ncc(OCCCCN)c21.O=C(O)C(F)(F)F.O=C(O)C(F)(F)F [GSK507274],0,1,6,8,0,10,0,0,0,9,0,60,5,9,33,23,0,0,15,26
Cc1ccc(C(=O)N2CC[C@@H](O)C2)cc1-n1c(C)cc(OCc2ccc(F)cc2F)c(Br)c1=O,0,0,0,9,0,0,0,0,1,0,80,66,21,0,0,46,0,14,0,14
COC(=O)Nc1nc2cc(Oc3ccc(NC(=O)Nc4cc(C(F)(F)F)ccc4F)cn3)ccc2[nH]1.Cl.Cl [GW681170],8,0,0,1,0,95.3,0,0,23,0,7,0,4,3,15,94.1,40,99.1,79,55
COc1cc(Nc2nccc(-c3c(-c4cccc(NC(=O)c5c(F)cccc5F)c4)nn4ccccc34)n2)cc(OC)c1OC [GSK323521],25,36,0,3,0,24,2,0,14,0,17,0,12,0,27,41,0,98.4,20,11
